Test results published in PubChem BioAssay (Tox21).
Inconclusive results are not listed. Activity calls are given as the source filed them. Calls follow the shape of the full dose curve.

molecular target: Progesterone receptor (Homo sapiens) (UniProt P06401); assay: qHTS assay to identify small molecule agonists of the progesterone receptor (PR) signaling pathway (AID 1346784); conditions: PR-UAS-bla HEK293T, beta-lactamase FRET ratio, 16 h; series mostly up to 92.4 µM; activation: at the top concentration; also: nearly all actives have a fitted effect of over 30% in size
Sequence (P06401 whole entry, looked up): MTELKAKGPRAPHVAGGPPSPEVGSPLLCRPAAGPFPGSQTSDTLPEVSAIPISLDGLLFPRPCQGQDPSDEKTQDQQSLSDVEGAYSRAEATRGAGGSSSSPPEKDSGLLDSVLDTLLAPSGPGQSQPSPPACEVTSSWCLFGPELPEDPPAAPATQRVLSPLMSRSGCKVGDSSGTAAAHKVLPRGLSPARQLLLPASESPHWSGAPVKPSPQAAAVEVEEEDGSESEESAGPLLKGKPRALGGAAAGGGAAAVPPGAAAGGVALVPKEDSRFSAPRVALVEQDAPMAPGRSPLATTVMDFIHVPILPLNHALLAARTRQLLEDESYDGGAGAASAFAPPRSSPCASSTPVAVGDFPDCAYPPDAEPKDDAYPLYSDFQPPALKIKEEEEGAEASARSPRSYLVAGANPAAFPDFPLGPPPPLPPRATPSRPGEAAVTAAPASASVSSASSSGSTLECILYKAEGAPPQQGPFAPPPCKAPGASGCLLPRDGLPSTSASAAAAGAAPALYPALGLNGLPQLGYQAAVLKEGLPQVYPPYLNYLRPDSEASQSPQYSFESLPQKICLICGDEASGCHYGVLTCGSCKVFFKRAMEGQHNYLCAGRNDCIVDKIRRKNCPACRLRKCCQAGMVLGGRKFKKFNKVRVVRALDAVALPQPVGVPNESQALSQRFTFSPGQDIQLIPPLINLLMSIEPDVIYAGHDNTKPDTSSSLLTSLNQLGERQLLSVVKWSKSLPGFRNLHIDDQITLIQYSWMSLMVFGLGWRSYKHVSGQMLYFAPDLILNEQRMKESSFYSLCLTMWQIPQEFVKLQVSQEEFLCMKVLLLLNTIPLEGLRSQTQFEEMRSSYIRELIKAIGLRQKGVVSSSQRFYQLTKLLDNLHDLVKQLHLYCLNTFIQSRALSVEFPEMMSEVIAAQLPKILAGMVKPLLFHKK
Source text: U.S. Tox21 Program National Center for Advancing Translational Sciences [NCATS] NIH Chemical Genomics Center [NCGC] U.S. Environmental Protection Agency [EPA] National Institutes of Environmental Health Sciences [NIEHS] National Toxicology Program [NTP] U.S. Food and Drug Administration [FDA] […] Endocrine disrupting chemicals (EDCs) and their interactions with steroid hormone receptors like PR causes disruption of normal endocrine function. To identify the compounds that activate PR signaling, a PR-UAS-bla GripTite cell line i.e. PR-UAS-bla HEK 293T (Invitrogen, Carlsbad, CA, USA) containing a beta-lactamase reporter gene under the control of an Upstream Activator Sequence (UAS) was used to screen Tox21 10K compound library.
Tox21 Assay Protocol Summary: PR-UAS-bla HEK 293T cells were dispensed at 3,000 cells/5 uL of assay medium containing 2% charcoal stripped FBS per well into black wall/clear-bottom 1536-well plates using a Multidrop Combi (ThermoFisher Scientific, Waltham, MA) dispenser. After the assay plates were incubated at a 37C and 5% CO2 for 6hr, 23 nL of compounds dissolved in DMSO, positive controls or DMSO only was transferred to the assay plate by a Pintool station (Kalypsys, San Diego, CA). The plates were incubated at 37C and 5% CO2 for 16hr. Then 1 uL of LiveBLAzer B/G FRET substrate was added using a BioRAPTR FRD (Flying Reagent Dispenser, Aurora Discovery, San Diego, CA). After the plates were incubated at room temperature for 2 hours, fluorescence intensity was measured by an Envision plate reader (PerkinElmer, Shelton, CT).
% is scaled to controls: 0 for no effect and ±100 for the full control effect.

| SMILES | activation | Potency |
| --- | --- | --- |
| COc1ccc(CCC(=O)c2c(O)cc(O[C@@H]3O[C@H](CO)[C@@H](O)[C@H](O)[C@H]3O[C@@H]3O[C@@H](C)[C@H](O)[C@@H](O)[C@H]3O)cc2O)cc1O | -0.252% (inactive) |  |
| Cc1oncc1C(=O)Nc1ccc(C(F)(F)F)cc1 |  | inactive |
| Nc1nc(Cl)nc2c1ncn2[C@@H]1O[C@H](CO)[C@@H](O)[C@@H]1F | -4.79% [at 42.5 µM] (inactive) |  |
| Nc1ccc(S(=O)(=O)O)c(N)c1 | -0.0548% (inactive) |  |
| CCC(C)(C)C1CCC(O)CC1 (stereo not given) | 0.651% (inactive) |  |
| C[N+]1(C)CCC(=C(c2ccccc2)c2ccccc2)CC1 | 0.526% [at 42.5 µM] (inactive) |  |
| CCCCN(CCCC)C(=S)SSC(=S)N(CCCC)CCCC | 5.57% (inactive) |  |
| c1ccc(COCc2ccccc2)cc1 | 1.62% (inactive) |  |
| Cc1nc2ccccn2c(=O)c1CCN1CCC(C(=O)c2ccc(F)cc2)CC1 | -1.03% [at 42.5 µM] (inactive) |  |
| Cc1ccnc2ccccc12 | 0.0536% (inactive) |  |
| Fc1c(F)c(F)c(Br)c(F)c1F | 0.0239% (inactive) |  |
| CC1(C)C(=O)N(Br)C(=O)N1Cl | 5.18% (inactive) |  |
| CO[Si](C)(OC)OC | -0.386% (inactive) |  |
| CCOC(=O)[C@@H](C)Oc1ccc(Oc2nc3ccc(Cl)cc3o2)cc1 | 2.54% (inactive) |  |
| CSc1ccc(Oc2ccc(S(N)(=O)=O)cc2CN(C)C)cc1C | -8.84% (inactive) |  |
| CC(CCc1ccc2c(c1)OCO2)NN (stereo not given) | -1.46% [at 42.5 µM] (inactive) |  |
| O=C(CCCCCCCCC#CI)Oc1ccccc1 | -1.23% [at 42.5 µM] (inactive) |  |
| CCCCCCCCCCOS(=O)(=O)O | 0.35% (inactive) |  |
| CNC(=O)N(c1ccccc1)c1ccccc1 | -0.212% (inactive) |  |
| CC1=CC(O)CC(C)(C)C1 (stereo not given) | 0.158% (inactive) |  |

| SMILES | activation | Potency |
| --- | --- | --- |
| C=CC(=O)NCOCC(C)C | -0.115% (inactive) |  |
| NC(=O)Nc1ccc(Cl)cc1 | -1.26% (inactive) |  |
| Oc1cc(O)c(Cl)cc1Cl | -2.73% (inactive) |  |
| COC(=O)Nc1nc2ccc(C(=O)c3cccs3)cc2[nH]1 | 0.542% [at 42.5 µM] (inactive) |  |
| O=S(=O)(c1ccccc1)c1ccc(Cl)cc1 | 3.32% (inactive) |  |
| CCCCCCCCCCCC[N+](C)(C)CC(=O)[O-] | -3.4% (inactive) |  |
| CCCCC(CC)C(=O)OCCOCCOCCOCCOC(=O)C(CC)CCCC (stereo not given) | 5.26% (inactive) |  |
| CC(C)(C)C(=O)O | 1.47% (inactive) |  |
| CCOCCn1c(C2CCN(CCc3ccc(C(C)(C)C(=O)O)cc3)CC2)nc2ccccc21 | 2.49% [at 42.5 µM] (inactive) |  |
| Nc1c(I)cc(I)c(C(=O)N(CCC(=O)O)c2ccccc2)c1I | -2.31% [at 42.5 µM] (inactive) |  |
| Cc1occc1C(=O)Nc1ccc(C(=O)N2CCC(F)(F)/C(=C\C(=O)N3CCC(N4CCCCC4)CC3)c3ccccc32)cc1 | -5.91% [at 42.5 µM] (inactive) |  |
| COc1cc2c(cc1OC)-c1cc(=Nc3c(C)cc(C)cc3C)n(C)c(=O)n1CC2 | -12.8% [at 42.5 µM] (inactive) |  |
| CC(C)(CCl)c1ccccc1 | -0.236% (inactive) |  |
| CCOC(=O)/C=C/C(=O)O | 6.65% (inactive) |  |
| Cc1ccc(S)cc1 | -3.11% (inactive) |  |
| CN1CCN(CCCN2c3ccccc3Sc3ccc(S(=O)(=O)N(C)C)cc32)CC1 | -2.65% [at 42.5 µM] (inactive) |  |
| Oc1ccc(Nc2ccccc2)cc1 | -6.59% (inactive) |  |
| CCNC(=O)N1CCN(CCCC(c2ccc(F)cc2)c2ccc(F)cc2)CC1 | 0.962% [at 42.5 µM] (inactive) |  |
| CC(=O)N(c1onc(C)c1C)S(=O)(=O)c1ccc(N)cc1 | 3.13% [at 42.5 µM] (inactive) |  |
| C=CCOC(=O)/C=C\C(=O)OCC=C | 1% (inactive) |  |
